Measurements reported in PubChem BioAssay (NCI).
Compounds without any hit were thinned out: in the full panel of roughly 83,000, 20% have a hit.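 For each line, cells grew in 96-well plates with the test compound present at a single concentration for 48 hours.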 The source made the active and inactive calls. How the source made its calls: active means growth percent below 10; inactive means the rest.

How the values were obtained:
Assay in all cases: NCI-60 one-dose screen, 48 h (100 = growth as untreated, 0 = no growth, -100 = all killed)
Details in all cases: 10 µM unless noted
NCI-H23 lung = test system: NCI-H23 lung
NCI-H226 lung = test system: NCI-H226 lung
NCI-H322M lung = test system: NCI-H322M lung
HOP-62 NSCLC = test system: HOP-62 NSCLC
NCI-H460 lung = test system: NCI-H460 lung
HOP-92 NSCLC = test system: HOP-92 NSCLC
NCI-H522 lung = test system: NCI-H522 lung
A549/ATCC NSCLC = test system: A549/ATCC NSCLC
786-0 renal = test system: 786-0 renal
COLO 205 colon = test system: COLO 205 colon
DU-145 prostate = test system: DU-145 prostate
K-562 leukemia = test system: K-562 leukemia
MALME-3M melanoma = test system: MALME-3M melanoma
MDA-MB-231 breast = test system: MDA-MB-231 breast
RXF 393 renal = test system: RXF 393 renal
SF-268 CNS = test system: SF-268 CNS
SF-295 CNS = test system: SF-295 CNS
SF-539 CNS = test system: SF-539 CNS
UACC-257 melanoma = test system: UACC-257 melanoma
M14 melanoma = test system: M14 melanoma

Measured: growth

NS(=O)(=O)c1ccc(Nc2nc(N/N=C/c3cc(Br)c(O)c(Br)c3)nc(Nc3ccccc3)n2)cc1
inactive: NCI-H23 lung 27.7% | NCI-H226 lung 54.7% | NCI-H322M lung 37.6% | HOP-62 NSCLC 27% | NCI-H460 lung 99.8% | NCI-H522 lung 49.4% | A549/ATCC NSCLC 97.6% | 786-0 renal 25.1% | COLO 205 colon 88% | DU-145 prostate 50.6% | K-562 leukemia 14.3% | MALME-3M melanoma 42% | RXF 393 renal 54% | SF-268 CNS 21% | SF-295 CNS 43.8% | UACC-257 melanoma 97.4% | M14 melanoma 59.4%
active: HOP-92 NSCLC -4.41% | MDA-MB-231 breast -0.169% | SF-539 CNS -25.8%

CC1=C(C(=O)Nc2ccccc2)C(c2cccc3ccccc23)n2c(nc3ccccc32)N1 (stereo not given)
inactive: NCI-H23 lung 76.7% | NCI-H322M lung 44% | NCI-H460 lung 27.6% | NCI-H522 lung 63.6% | A549/ATCC NSCLC 28.2% | COLO 205 colon 95.2% | DU-145 prostate 29% | K-562 leukemia 82.9% | MALME-3M melanoma 43.8% | MDA-MB-231 breast 53.8% | RXF 393 renal 13.9% | SF-268 CNS 19.8% | SF-295 CNS 32.2% | SF-539 CNS 43.8% | UACC-257 melanoma 45.1% | M14 melanoma 65.7%
active: NCI-H226 lung -39.8% | HOP-62 NSCLC -61.9% | HOP-92 NSCLC 1.76% | 786-0 renal 6.29%

Cn1cc(-c2cc(N)n3nc(-c4c[nH]c5ccccc45)cc3n2)c2cc(Br)ccc21
active: NCI-H23 lung -75.2% | NCI-H226 lung -11.9% | NCI-H322M lung -37.2% | HOP-62 NSCLC -76.9% | NCI-H460 lung -59% | HOP-92 NSCLC -74.5% | NCI-H522 lung -74.7% | A549/ATCC NSCLC -50% | 786-0 renal -73.7% | COLO 205 colon -90.1% | DU-145 prostate -70% | K-562 leukemia 7.7% | MALME-3M melanoma -76.9% | MDA-MB-231 breast -89.3% | RXF 393 renal -80.6% | SF-268 CNS -39.8% | SF-295 CNS -93.6% | SF-539 CNS -93.7% | UACC-257 melanoma -79.8% | M14 melanoma -65.7%

CCCCCCCOc1ccc(S(=O)(=O)Nc2ccc(C)c(F)c2C(=O)O)cc1
inactive: NCI-H23 lung 93.2% | NCI-H226 lung 88% | NCI-H322M lung 100% | HOP-62 NSCLC 98% | NCI-H460 lung 102% | NCI-H522 lung 84.3% | A549/ATCC NSCLC 103% | 786-0 renal 95% | COLO 205 colon 122% | DU-145 prostate 104% | K-562 leukemia 88.4% | MALME-3M melanoma 91.3% | MDA-MB-231 breast 96% | RXF 393 renal 114% | SF-268 CNS 101% | SF-295 CNS 89.3% | SF-539 CNS 102% | UACC-257 melanoma 102% | M14 melanoma 96.4%
active: HOP-92 NSCLC 8.57%

COc1ccc(OC)c(Cn2cc(C#N)c(N)c2C(=O)c2ccc(Br)cc2)c1
active: NCI-H522 lung -29%
inactive: NCI-H23 lung 54.4% | NCI-H226 lung 64.9% | NCI-H322M lung 85.8% | HOP-62 NSCLC 40.2% | NCI-H460 lung 41.8% | HOP-92 NSCLC 55.7% | A549/ATCC NSCLC 46.4% | 786-0 renal 63.9% | COLO 205 colon 30.4% | DU-145 prostate 79.1% | K-562 leukemia 15.2% | MALME-3M melanoma 42.6% | MDA-MB-231 breast 60.7% | RXF 393 renal 41.8% | SF-268 CNS 68.5% | SF-295 CNS 39.1% | SF-539 CNS 47.7% | UACC-257 melanoma 55.6% | M14 melanoma 33.8%

O=C(/C=C1\C(=O)N(Cc2ccccc2)c2ccccc21)c1cc2ccccc2oc1=O
active: K-562 leukemia 1.52%
inactive: NCI-H23 lung 89.4% | NCI-H226 lung 74.2% | NCI-H322M lung 93.9% | HOP-62 NSCLC 102% | NCI-H460 lung 103% | HOP-92 NSCLC 87.9% | NCI-H522 lung 35.4% | A549/ATCC NSCLC 104% | 786-0 renal 100% | COLO 205 colon 28.6% | DU-145 prostate 104% | MALME-3M melanoma 68.9% | MDA-MB-231 breast 81% | RXF 393 renal 86.1% | SF-268 CNS 95.6% | SF-295 CNS 104% | SF-539 CNS 98.9% | UACC-257 melanoma 107% | M14 melanoma 85.1%

O=C(Nc1nc2ccccc2s1)Nc1ccccc1Cl
inactive: NCI-H23 lung 70.5% | NCI-H226 lung 31.5% | NCI-H322M lung 94.3% | HOP-62 NSCLC 12.2% | NCI-H460 lung 66.9% | HOP-92 NSCLC 74.3% | NCI-H522 lung 64.1% | A549/ATCC NSCLC 74.5% | 786-0 renal 41% | COLO 205 colon 97.5% | DU-145 prostate 99.9% | K-562 leukemia 86.2% | MALME-3M melanoma 79.7% | MDA-MB-231 breast 51.9% | RXF 393 renal 73.8% | SF-268 CNS 77.3% | SF-295 CNS 45% | SF-539 CNS 51% | UACC-257 melanoma 98.8% | M14 melanoma 93.7%

Cc1ccc2nc(SCc3ccccc3F)n(-c3ccccc3)c(=O)c2c1
inactive: NCI-H23 lung 93.9% | NCI-H226 lung 96.7% | NCI-H322M lung 97.1% | HOP-62 NSCLC 95% | NCI-H460 lung 105% | HOP-92 NSCLC 82.1% | NCI-H522 lung 87.8% | A549/ATCC NSCLC 85.8% | 786-0 renal 94.9% | COLO 205 colon 116% | DU-145 prostate 108% | K-562 leukemia 83.8% | MALME-3M melanoma 118% | MDA-MB-231 breast 76.1% | RXF 393 renal 104% | SF-268 CNS 113% | SF-295 CNS 89.5% | SF-539 CNS 99.5% | UACC-257 melanoma 106% | M14 melanoma 95.3%

Cc1ccc(N=Nc2c(N)nn3c(-c4cc5ccccc5oc4=O)ccnc23)cc1
active: COLO 205 colon 6.35% | RXF 393 renal 7.4% | SF-539 CNS -3.24%
inactive: NCI-H23 lung 28% | NCI-H226 lung 33.4% | NCI-H322M lung 51.6% | HOP-62 NSCLC 48.5% | NCI-H460 lung 50% | HOP-92 NSCLC 49.9% | NCI-H522 lung 64.9% | A549/ATCC NSCLC 45.1% | 786-0 renal 53.4% | DU-145 prostate 43.7% | K-562 leukemia 40.7% | MALME-3M melanoma 67.1% | MDA-MB-231 breast 30.7% | SF-268 CNS 56.8% | SF-295 CNS 57.4% | UACC-257 melanoma 90.3% | M14 melanoma 46.6%

Cn1ncc2c(N)nc(Oc3ccccc3-c3ccccc3)nc21
active: K-562 leukemia 6.56%
inactive: NCI-H23 lung 29.6% | NCI-H226 lung 45.2% | NCI-H322M lung 72.2% | HOP-62 NSCLC 57.9% | NCI-H460 lung 14.5% | HOP-92 NSCLC 62.4% | NCI-H522 lung 22.2% | A549/ATCC NSCLC 55.9% | 786-0 renal 52.6% | COLO 205 colon 33.9% | DU-145 prostate 73.1% | MALME-3M melanoma 25.7% | MDA-MB-231 breast 43% | RXF 393 renal 25% | SF-268 CNS 55.6% | SF-295 CNS 27.2% | SF-539 CNS 25.9% | UACC-257 melanoma 63.5% | M14 melanoma 13.6%

CCCCCCCCCc1ccc(C(=O)Nc2cc(C)ccc2C(=O)OC)cc1
inactive: NCI-H23 lung 102% | NCI-H226 lung 98.9% | NCI-H322M lung 112% | HOP-62 NSCLC 107% | NCI-H460 lung 115% | HOP-92 NSCLC 61.6% | NCI-H522 lung 101% | A549/ATCC NSCLC 114% | 786-0 renal 101% | COLO 205 colon 131% | DU-145 prostate 119% | K-562 leukemia 98.8% | MALME-3M melanoma 99.8% | MDA-MB-231 breast 103% | RXF 393 renal 117% | SF-268 CNS 116% | SF-295 CNS 103% | SF-539 CNS 112% | UACC-257 melanoma 106% | M14 melanoma 105%

COc1cc(C2CC(c3cc(OC)c(OC)c(OC)c3)=Nc3c(N)nc(N)nc3N2)ccc1Oc1nc(Nc2ccc(F)cc2)nc(N(C)C)n1 (stereo not given)
inactive: NCI-H23 lung 89.8% | NCI-H226 lung 106% | NCI-H322M lung 94.4% | HOP-62 NSCLC 99.9% | NCI-H460 lung 42.8% | HOP-92 NSCLC 38.1% | NCI-H522 lung 56.8% | A549/ATCC NSCLC 52.9% | 786-0 renal 36.6% | COLO 205 colon 73.9% | DU-145 prostate 70.7% | K-562 leukemia 15.1% | MALME-3M melanoma 78.6% | MDA-MB-231 breast 24.6% | RXF 393 renal 26.5% | SF-268 CNS 63.5% | SF-295 CNS 61.3% | SF-539 CNS 62% | UACC-257 melanoma 58.9% | M14 melanoma 66.5%

COC(=O)c1cc(C(=O)CBr)n2c1ccc1c3ccccc3ccc12
inactive: NCI-H23 lung 51.4% | NCI-H226 lung 53.4% | NCI-H322M lung 82.8% | HOP-62 NSCLC 48.9% | NCI-H460 lung 39.4% | HOP-92 NSCLC 53.2% | NCI-H522 lung 59.1% | A549/ATCC NSCLC 31.3% | 786-0 renal 52.1% | COLO 205 colon 38.7% | DU-145 prostate 69.3% | K-562 leukemia 43% | MALME-3M melanoma 51.2% | MDA-MB-231 breast 69.8% | RXF 393 renal 67% | SF-268 CNS 74.7% | SF-295 CNS 37.2% | SF-539 CNS 43.6% | UACC-257 melanoma 82.6% | M14 melanoma 69.5%

CC(C)C[C@H](NC(=O)[C@@H]1CCCCCCCCCCC(=O)N[C@@H](CC(=O)N2CCC[C@@H]2C2CCCC2)C(=O)N1)B(O)O
active: NCI-H23 lung -83.3% | NCI-H226 lung -33.3% | NCI-H322M lung -59.8% | HOP-62 NSCLC -14.7% | NCI-H460 lung 0.61% | HOP-92 NSCLC -63.2% | NCI-H522 lung -49.1% | A549/ATCC NSCLC 1.48% | 786-0 renal -43.8% | COLO 205 colon -64.6% | DU-145 prostate 6.72% | K-562 leukemia 0.735% | MALME-3M melanoma -75.1% | MDA-MB-231 breast -72.4% | RXF 393 renal -84.8% | SF-268 CNS 4.67% | SF-295 CNS -93.4% | SF-539 CNS -44.8% | UACC-257 melanoma -31% | M14 melanoma -48.2%

CC1=C(C(=O)OC(C)C)C(c2ccc(O)cc2)NC(=O)N1 (stereo not given)
inactive: NCI-H23 lung 101% | NCI-H226 lung 105% | NCI-H322M lung 106% | HOP-62 NSCLC 99.4% | NCI-H460 lung 117% | HOP-92 NSCLC 105% | NCI-H522 lung 81.3% | A549/ATCC NSCLC 101% | 786-0 renal 99.5% | COLO 205 colon 114% | DU-145 prostate 111% | K-562 leukemia 98.5% | MALME-3M melanoma 102% | MDA-MB-231 breast 101% | RXF 393 renal 104% | SF-268 CNS 115% | SF-295 CNS 105% | SF-539 CNS 101% | UACC-257 melanoma 96.5% | M14 melanoma 99.8%
